Compound activity (PubChem BioAssay)
This excerpt belongs to a sample that is enriched for hits.
BL2 CD40 inh: CD40 pathway inhibition in BL2 cells. BL2 NF-kB luciferase reporter, CD40L-induced, 4 h. inhibition, % at 10 µM. 83,000 tested, 0.94% active. AID 1053188;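 active = mean inhibition of at least 50% with a set share of replicates also reaching that level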;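 also: 0% = neutral control wells and 100% = IKK inhibitor VII at 50 µM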
The depositor's hits bear a star; ! = not confirmed by another sample; [ ] = another dose, or the depositor's remark.

SMILES	BL2 CD40 inh
c1ccc(-c2cccc(-c3ccccn3)n2)nc1	10
C[C@@H]1CCCn2nncc2COCCNC1=O	3[25 µM]
O=C1CCCCc2sc(Br)c([N+](=O)[O-])c2N1	100*
CNC[C@H]1Oc2ccc(NC(C)=O)cc2CC(=O)N(C)C[C@H]1C	1
OCCOCCN1CCN(C2=Nc3ccccc3Sc3ccccc32)CC1	0
COc1ccc(-c2nc(NC(=O)c3nc4nccc(C)n4n3)sc2C)cc1	3
CC=Cc1ccc2n(c1=O)C[C@H]1[C@H](CO)[C@@H](C(=O)NCC3CC3)N(C(=O)C3CCOCC3)[C@@H]21 (mixture of isomers)	-2[25 µM]
C[C@@H]1CN([C@H](C)CO)C(=O)c2c(c3ccccc3n2C)-c2ccccc2CO[C@@H]1CN(C)S(=O)(=O)c1ccc([N+](=O)[O-])cc1	22[25 µM]
CC(=O)c1ccc(NC(=O)c2noc3c2CCC3)cc1	58*
Cc1noc(C)c1S(=O)(=O)Nc1ccc2c(c1)CC(=O)N([C@@H](C)CO)C[C@@H](C)[C@@H](CN(C)Cc1ccc(Oc3ccccc3)cc1)O2	74*[25 µM]
COc1ccccc1Nc1nc(NCc2ccco2)c2ccccc2n1	-21
Cc1cc(NCCN2CCOCC2)n2c(nc3ccccc32)c1C#N	3
CC(C)NC(=O)N(C)C[C@H]1Oc2ncccc2C(=O)N(C)C[C@@H]1C	9
CC(C)(C)OC(=O)COc1cc(OCC(=O)OC(C)(C)C)c2c(=O)cc(-c3ccccc3)oc2c1	57*!
CC(C)NC(=O)N1[C@H](C#N)[C@@H](c2ccc(C#CC3CCCC3)cc2)[C@H]1CO	-2
O=C(C[C@H]1CC[C@@H](NC(=O)NC2CCCCC2)[C@@H](CO)O1)NCc1ccc(F)cc1	-11
CC1=C(SCCO)C(=O)c2ccccc2C1=O	91*[25 µM]
CO[C@@H](CN(C)Cc1ccc2c(c1)OCO2)[C@@H](C)CN(C(=O)Nc1ccc(F)cc1)[C@H](C)CO	-1[25 µM]
CC(=O)Nc1ccc2c(c1)Cc1cc(N3C(=O)C=CC3=O)ccc1-2	97*
O=C1[C@H](Cc2ccc(C(F)(F)F)cc2)CCn2nncc2COC[C@H]2CCCCN12	2[25 µM]
c1cnc2c(c1)ccc1cccnc12	-5
COc1ccc(CN(CCC(c2ccco2)C(C)C)C(C)=O)cc1OC (configuration not stated)	5
CC(C)C#Cc1ccc([C@H]2[C@@H](C#N)N(C(=O)c3ccccn3)[C@@H]2CO)cc1	-11[25 µM]
C[C@@H](NC(=O)C[C@@H]1C[C@@H]2c3cc(NC(=O)NC4CCCC4)ccc3O[C@@H]2[C@H](CO)O1)c1ccccc1	-6
COc1cccc(S(=O)(=O)N(C)C[C@H]2OCc3ccccc3-c3c(n(C)c4ccccc34)C(=O)N([C@H](C)CO)C[C@@H]2C)c1	57*[25 µM]
SMILES	BL2 CD40 inh
C[C@@H]1CN([C@H](C)CO)C(=O)c2cc(NC(=O)Nc3cccc4ccccc34)ccc2O[C@@H](C)CCCCO[C@@H]1CN(C)Cc1ccc(C(F)(F)F)cc1	32[25 µM]
CN(C)c1ccc(C=c2c3cc(O)ccc3n3c2cc(-c2ccccc2)[n+]3C)cc1	80*
CC(=O)N(CCC(Cc1ccccc1)c1ccc2c(c1)OCO2)Cc1ccccc1F (configuration not stated)	12
C[C@H]1CN(C)C(=O)Cc2ccccc2O[C@H]1CN(C)C(=O)OC(C)(C)C	16
CC(=O)Nc1ccc2c(c1)C(=O)N(C)C[C@H](C)[C@@H](CN(C)S(C)(=O)=O)O2	6
Cc1ccc(NC(=O)N2CCC(c3nc4c(nnn4Cc4cccc(Cl)c4)c(=O)[nH]3)CC2)cc1	42
COc1cccc(C#Cc2ccc([C@@H]3[C@H](C#N)N(C(=O)C4CC4)[C@H]3CO)cc2)c1	-18
C[C@H](CO)N1C[C@H](C)[C@@H](CN(C)C(=O)Nc2cccc(C(F)(F)F)c2)OCc2ccccc2-c2c(n(C)c3ccccc23)C1=O	46[25 µM]
C[C@@H]1CCCCO[C@@H](CN(C)C(=O)Nc2ccccc2)[C@@H](C)CN([C@H](C)CO)C(=O)c2cc(NC(=O)Nc3ccc4c(c3)OCO4)ccc2O1	-6
CC(C)NC(=O)Nc1ccc2c(c1)C(=O)N(C)C[C@@H](C)[C@@H](CN(C)C(=O)NC(C)C)O2	6
C[C@@H]1CN([C@@H](C)CO)C(=O)Cc2cc(NC(=O)Nc3ccc(C(F)(F)F)cc3)ccc2O[C@H]1CN(C)Cc1ccc2c(c1)OCO2	5
O=C(c1ccc(F)cc1)N1C[C@@H]2N[C@H](C1)C2c1ccc(-c2ccccc2F)cc1 (some centres not stated)	4[25 µM]
COc1ccc(-c2ccc3c(c2)[C@H]2[C@H](CCN2C(=O)C2CCOCC2)[C@@H](CO)N3C)cc1	-5[25 µM]
COc1ccc(-c2nc(-c3ccccn3)ncc2S(C)(=O)=O)cc1	9
CC(=O)c1ccc(N2CCN(C(=O)Cc3cccs3)CC2)cc1	-18
NCC[C@H]1CC[C@@H](NC(=O)Cc2ccncc2)[C@@H](CO)O1	-8[25 µM]
CC(=O)N(C)C[C@H]1Oc2ncccc2C(=O)N(C)C[C@@H]1C	2
Cn1ncc(Br)c1C(=O)O	1
O=C(N[C@@H]1CC[C@H](CCNC(=O)C2CCCC2)O[C@H]1CO)c1ccccn1	3
CC(=O)NC[C@H]1[C@@H](c2ccc(C3=CCCC3)cc2)[C@@H](CO)N1C(=O)C1CC1	4
N#C[C@@H]1[C@@H](c2ccc(C#Cc3ccc(F)cc3)cc2)[C@H](CO)N1C(=O)C1CCCC1	-2
COCC(=O)Nc1ccc2c(c1)C(=O)N(C)[C@H]1CC[C@H](CC(=O)N3CCc4ccccc4C3)O[C@H]1CO2	6[25 µM]
O=C(NCCCn1ccnc1)c1ccc2nccnc2c1	13
Nc1nc(N)c2cc(CNc3ccc(Cl)c(Cl)c3)ccc2n1	92*
CC(=O)Nc1cccc2c1O[C@@H](CN(C)S(C)(=O)=O)[C@@H](C)CN(C)C2=O	10
SMILES	BL2 CD40 inh
CC(=O)c1ccc(-c2cnc3c(NC=O)cc(-c4ccc(N5CCN(C)CC5)cc4)cn23)cc1	-25
Cc1ccc(C)c(NC(=O)CN(C)C(=O)CSCc2c(C)noc2C)c1	29*
O=C(c1ccc(Nc2nccc(-c3cc4ccccc4s3)n2)cc1)N1CCC(N2CCCC2)CC1	68*[25 µM]
N#C[C@@H]1[C@H](c2ccccc2C2=CCCC2)[C@@H](CO)N1C(=O)c1ccccn1	7[25 µM]
O=C(C1CCOCC1)N1CC(=O)N2[C@H](C1)[C@H](c1ccc(C#CC3CCCCC3)cc1)[C@@H]2CO	-12[25 µM]
CC(=NNc1nc2ccccc2s1)c1ccncn1	63*
C[C@@H]1CN([C@H](C)CO)C(=O)c2c(c3ccccc3n2C)-c2ccccc2CO[C@@H]1CN(C)CC1CC1	22
Cn1nc(-c2ccccn2)nc2c(=O)n(C)c(=O)nc1-2	101*
O=C(NCc1ccc2c(c1)OCO2)c1cccc(N2CCCC2=O)c1	0
Cc1ccc(S(=O)(=O)N2CCCC2CNC(=O)c2ccc3c(c2)OCO3)cc1 (configuration not stated)	38*
C[C@H]1C[C@H]2[C@@H]3CCC4=CC(=O)C=C[C@]4(C)[C@@]3(Cl)[C@@H](O)C[C@]2(C)[C@@]1(O)C(=O)CO	29
C[C@@H](O)C#Cc1ccc([C@@H]2[C@H]3CN(C(=O)c4cccc(F)c4)CCCCN3[C@H]2CO)cc1	-14[25 µM]
C[C@H]1CN(C)C(=O)c2cccc(NS(C)(=O)=O)c2O[C@H]1CN(C)S(C)(=O)=O	-1
CCCCC[C@H](O)/C=C/[C@@H]1[C@@H](C/C=C\CCCC(=O)O)[C@H]2CO[C@@H]1C2	15
O=C(C1CCOCC1)N1[C@H](CO)[C@@H](c2ccccc2)C12CN(Cc1cccc(Cl)c1)C2	-6[25 µM]
CC(C)[C@@H]1COCn2nncc2CC[C@H](Cc2ccc(-c3ccccc3)cc2)C(=O)N1	2
O=C(Cc1ccccn1)N1CC(=O)N2[C@@H](CO)[C@H](c3ccc(C#CC4CCCC4)cc3)[C@@H]2C1	-4
